Experimental data as given in PubChem BioAssay (EPA / NIEHS).
Records with an inconclusive call do not appear. The source made the active and inactive calls. How the source made its calls: active means hit-call score of the fitted dose curve at least 0.9, where 1 is the maximum; inconclusive means response in the unintended direction; inactive means score below 0.9.

target: human Retinoid X Receptor beta (RXRb), RXRB (gene 6257) (UniProt P28702); test: ATG_RXRb_TRANS: Attagene TRANS-FACTORIAL HepG2 Assay for human Retinoid X Receptor beta (RXRb) (AID 2283013)
Sequence (P28702 whole entry, looked up): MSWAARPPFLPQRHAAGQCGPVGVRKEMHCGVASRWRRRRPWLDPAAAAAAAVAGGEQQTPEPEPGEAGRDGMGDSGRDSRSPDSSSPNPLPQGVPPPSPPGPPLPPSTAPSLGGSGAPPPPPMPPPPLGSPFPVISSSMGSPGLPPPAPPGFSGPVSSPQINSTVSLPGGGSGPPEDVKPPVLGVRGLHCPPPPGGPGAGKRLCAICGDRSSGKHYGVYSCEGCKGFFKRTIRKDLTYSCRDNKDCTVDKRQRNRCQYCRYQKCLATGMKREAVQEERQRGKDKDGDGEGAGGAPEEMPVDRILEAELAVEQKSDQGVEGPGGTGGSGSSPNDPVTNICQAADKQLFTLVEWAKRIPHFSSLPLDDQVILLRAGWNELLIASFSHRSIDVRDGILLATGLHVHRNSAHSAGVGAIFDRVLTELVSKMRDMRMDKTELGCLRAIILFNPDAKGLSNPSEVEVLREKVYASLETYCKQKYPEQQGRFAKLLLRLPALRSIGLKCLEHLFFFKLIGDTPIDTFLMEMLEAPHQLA
Method: ATG_TRANS is a cell-based, multiplexed-readout assay that uses HepG2, a human liver cell line, with measurements taken at 24 hours after chemical dosing in a 24-well plate.ATG_RXRb_TRANS is one of 30 assay component(s) measured or calculated from the ATG_TRANS assay. It is designed to make measurements of mRNA induction, a form of inducible reporter, as detected with fluorescence intensity signals by Reverse transcription polymerase chain reaction (RT-PCR) and Capillary electrophoresis technology.Data from the assay component ATG_RXRb_TRANS was analyzed into 1 assay endpoint. This assay endpoint, ATG_RXRb_TRANS, was analyzed in the positive analysis fitting direction relative to DMSO as the negative control and baseline of activity. Using a type of inducible reporter, measures of mRNA for gain-of-signal activity can be used to understand the reporter gene at the transcription factor-level as they relate to the gene RXRB. Furthermore, this assay endpoint can be referred to as a primary readout, because this assay has produced multiple assay endpoints where this one serves a reporter gene function. To generalize the intended target to other relatable targets, this assay endpoint is annotated to the nuclear receptor intended target family, where the subfamily is non-steroidal.
Human liver HepG2 cells are transiently transfected with multiple reporter transcription units (MRTUs) in 6-well plates using FuGene 6 reagent (Roche; 3 ml FuGene/1 mg DNA). The MRTU constructs are regulated by a cis-regulating element (promoter). […] A major difference between the CIS and TRANS system is that in CIS activities of endogenous TFs are measured, whereas the TRANS assay evaluates changes in activities of exogenous, chimeric NR-Gal4 proteins. […] At the end of 24 hour incubation, total RNA was isolated using TriZol reagent (Invitrogen). The isolated RNA is then reverse-transcribed using oligo(dT) primer and Mo-MLV reverse transcriptase (Invitrogen) with DNAse I (Ambion) treatment for 30 min. The one-tenth of the produced cDNA was amplified by PCR using Taq DNA polymerase (Invitrogen) and two reporter sequence-specific primers. The PCR products were fluorescently labeled by primer extension with 6-arboxyfluorescein (6-FAM) 5'-labeled reporter sequence-specific primer (2 min at 95 C, 20 s at 68 C and 10 min at 72 C) and these products were digested with 5U of HpaI (New England Biolabs) for 2h at 37 C. The fragments were purified using Qiaquick PCR columns (Qiagen), analyzed on an ABI 3130xL genetic analyzer (Applied Biosystems) with peak positions identified by using a set of X-rhodamine (ROX)-labeled MapMarker1000 molecular weight standards (BioVentures). The raw capillary electrophoresis data was processed using Attagraph software (Attagene).

| Structure (SMILES) | AC50 | outcome |
| --- | --- | --- |
| c1ccc(NNc2ccccc2)cc1 | 100 µM (active) |  |
| CCC(C)c1ccc(O)cc1 (stereo not given) | 100 µM (active) |  |
| CCOc1cccc(C2(N3CCN(c4ccccc4)CC3)CCC(C)CC2)c1 (stereo not given) |  | inactive |
| ClC1=C(Cl)C2(Cl)C3C(Cl)C=CC3C1(Cl)C2(Cl)Cl (stereo not given) |  | inactive |
| [As]#[In] |  | inactive |
| O=Cc1ccco1 |  | inactive |
| Cc1cccc(N)c1N | 46.1 µM (active) |  |
| CCCCCCCCn1sccc1=O | 15.4 µM (active) |  |
| OCCCl |  | inactive |
| c1ccc2c(c1)-c1cccc3cccc-2c13 | 31.2 µM (active) |  |
| Nc1ccc([N+](=O)[O-])cc1 |  | inactive |
| CS(=O)(=O)NC(=O)c1cc(Oc2ccc(C(F)(F)F)cc2Cl)ccc1[N+](=O)[O-] |  | inactive |
| c1ccc(N=Nc2ccccc2)cc1 |  | inactive |
| CN(C)c1ccc(C(=O)c2ccc(N(C)C)cc2)cc1 |  | inactive |
| [O-][Cl+]O |  | inactive |
| CC(C)N(Cc1ccccc1)C(=O)C(C)(C)C |  | inactive |
| CCCCCOC(=O)c1ccccc1C(=O)OCCCCC |  | inactive |
| OCCCBr |  | inactive |
| COP(=S)(OC)SCN1C(=O)c2ccccc2C1=O |  | inactive |
| COC(=O)c1ccccc1N |  | inactive |

| Structure (SMILES) | AC50 | outcome |
| --- | --- | --- |
| ClCCOCCCl |  | inactive |
| CNC(=O)Oc1cccc2c1OC(C)(C)C2 | 58.7 µM (active) |  |
| CCN(CC)CCO |  | inactive |
| N#CC(Br)Br |  | inactive |
| O=C(N[C@H](c1ccccc1)[C@@H]1CN2CCC1CC2)c1c(Cl)ccc(C(F)(F)F)c1Cl |  | inactive |
| CC(C)(OOC(C)(C)c1ccccc1)c1ccccc1 | 12.4 µM (active) |  |
| Oc1ccccc1Cl |  | inactive |
| CC(O)CCO (stereo not given) | 6.17 µM (active) |  |
| [Cl-].[Cl-].[Hg+2] |  | inactive |
| ClC1=C(Cl)[C@]2(Cl)[C@H]3[C@H]([C@@H]4C=C[C@H]3C4)[C@@]1(Cl)C2(Cl)Cl | 10.4 µM (active) |  |
| Cc1ccc(N)cc1 |  | inactive |
| C1=Cc2cccc3cccc1c23 |  | inactive |
| C[C@]12C=CC3=C4CCC(=O)C=C4CC[C@H]3[C@@H]1CC[C@@H]2O |  | inactive |
| O=C(O)C1C2CCC(O2)C1C(=O)O (stereo not given) |  | inactive |
| COC(=O)Nc1nc2ccccc2[nH]1 |  | inactive |
| CCC[CH2][Sn]([Cl])([CH2]CCC)[CH2]CCC | 0.0637 µM (active) |  |
| C=CCc1ccc2c(c1)OCO2 |  | inactive |
| Clc1ccc(C(c2ccc(Cl)cc2)C(Cl)(Cl)Cl)cc1 |  | inactive |
| O=[N+]([O-])C(Br)(CO)CO |  | inactive |
| CC(C)COC(=O)c1ccccc1C(=O)OCC(C)C | 43.6 µM (active) |  |
